Measured values taken from the supplement of paper PMC4466140.

B1: unnamed (peptide)
chain: DTFLPPPPPPPSNFE
B2: unnamed (peptide)
chain: DAPASKPSVPPRNYF

target: AgAbp1; assay: SPOT peptide array binding signal intensity (averaged, normalized) (arbitrary units (background-subtracted, floor 0; scale differs between SH3 domains)); higher = stronger binding of the SH3 domain to the peptide
Outline: (§1)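 GST-SH3 fusions from four yeast species, purified on glutathione Sepharose, were incubated at 10 μg/ml overnight at 4°C on membranes of synthetic 15-mer peptides in which cysteines were replaced with serines. Binding signal is the normalized, background-subtracted spot intensity averaged over replicates, in domain-specific arbitrary units.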

Binder	SPOT peptide array binding signal intensity
B1	2
B2	2.5

target: AgBbc1; assay: as above
Outline: as §1

Binder	SPOT peptide array binding signal intensity
B1	≤ 0
B2	239

target: AgBem1-D1; assay: as above
Outline: as §1

Binder	SPOT peptide array binding signal intensity
B1	≤ 0
B2	2

target: AgBzz1-D1; assay: as above
Outline: as §1

Binder	SPOT peptide array binding signal intensity
B1	≤ 0
B2	26.5

target: AgBzz1-D2; assay: as above
Outline: as §1

Binder	SPOT peptide array binding signal intensity
B1	≤ 0
B2	≤ 0

target: AgCyk3; assay: as above
Outline: as §1

Binder	SPOT peptide array binding signal intensity
B1	1
B2	2.5

target: AgFus1; assay: as above
Outline: as §1

Binder	SPOT peptide array binding signal intensity
B1	≤ 0
B2	≤ 0

target: AgHof1; assay: as above
Outline: as §1

Binder	SPOT peptide array binding signal intensity
B1	23.5
B2	≤ 0

target: AgHse1; assay: as above
Outline: as §1

Binder	SPOT peptide array binding signal intensity
B1	4.5
B2	≤ 0

target: AgLsb1; assay: as above
Outline: as §1

Binder	SPOT peptide array binding signal intensity
B1	≤ 0
B2	1080

target: AgLsb4; assay: as above
Outline: as §1

Binder	SPOT peptide array binding signal intensity
B1	≤ 0
B2	69.5

target: AgMyo5; assay: as above
Outline: as §1

Binder	SPOT peptide array binding signal intensity
B1	1100
B2	≤ 0

target: AgNbp2; assay: as above
Outline: as §1

Binder	SPOT peptide array binding signal intensity
B1	≤ 0
B2	45

target: AgRvs167; assay: as above
Outline: as §1

Binder	SPOT peptide array binding signal intensity
B1	1.33
B2	13.2

target: AgSho1; assay: as above
Outline: as §1

Binder	SPOT peptide array binding signal intensity
B1	≤ 0
B2	1

target: AgSla1-D1-D2; assay: as above
Outline: as §1

Binder	SPOT peptide array binding signal intensity
B1	≤ 0
B2	≤ 0

target: AgSla1-D3; assay: as above
Outline: as §1

Binder	SPOT peptide array binding signal intensity
B1	0.5
B2	≤ 0

target: CaAbp1-D1; assay: as above
Outline: as §1

Binder	SPOT peptide array binding signal intensity
B1	≤ 0
B2	17.5

target: CaAbp1-D2; assay: as above
Outline: as §1

Binder	SPOT peptide array binding signal intensity
B1	≤ 0
B2	3

target: CaBbc1; assay: as above
Outline: as §1

Binder	SPOT peptide array binding signal intensity
B1	≤ 0
B2	962

target: CaBem1-D1; assay: as above
Outline: as §1

Binder	SPOT peptide array binding signal intensity
B1	≤ 0
B2	≤ 0

target: CaBzz1-D1; assay: as above
Outline: as §1

Binder	SPOT peptide array binding signal intensity
B1	108
B2	190

target: CaBzz1-D2; assay: as above
Outline: as §1

Binder	SPOT peptide array binding signal intensity
B1	11.8
B2	5.75

target: CaCyk3; assay: as above
Outline: as §1

Binder	SPOT peptide array binding signal intensity
B1	≤ 0
B2	34.5

target: CaFus1; assay: as above
Outline: as §1

Binder	SPOT peptide array binding signal intensity
B1	≤ 0
B2	≤ 0

target: CaHof1; assay: as above
Outline: as §1

Binder	SPOT peptide array binding signal intensity
B1	≤ 0
B2	≤ 0

target: CaHse1; assay: as above
Outline: as §1

Binder	SPOT peptide array binding signal intensity
B1	3.25
B2	≤ 0

target: CaLsb1; assay: as above
Outline: as §1

Binder	SPOT peptide array binding signal intensity
B1	≤ 0
B2	35

target: CaLsb4; assay: as above
Outline: as §1

Binder	SPOT peptide array binding signal intensity
B1	≤ 0
B2	427

target: CaMyo5; assay: as above
Outline: as §1

Binder	SPOT peptide array binding signal intensity
B1	11.5
B2	≤ 0

target: CaNbp2; assay: as above
Outline: as §1

Binder	SPOT peptide array binding signal intensity
B1	≤ 0
B2	≤ 0

target: CaRvs167; assay: as above
Outline: as §1

Binder	SPOT peptide array binding signal intensity
B1	0.5
B2	199

target: CaRvs167-3; assay: as above
Outline: as §1

Binder	SPOT peptide array binding signal intensity
B1	≤ 0
B2	≤ 0

target: CaSho1; assay: as above
Outline: as §1

Binder	SPOT peptide array binding signal intensity
B1	12
B2	≤ 0

target: CaSla1-D1-D2; assay: as above
Outline: as §1

Binder	SPOT peptide array binding signal intensity
B1	≤ 0
B2	38

target: CaSla1-D3; assay: as above
Outline: as §1

Binder	SPOT peptide array binding signal intensity
B1	≤ 0
B2	≤ 0

target: ScAbp1; assay: as above
Outline: as §1

Binder	SPOT peptide array binding signal intensity
B1	≤ 0
B2	≤ 0

target: ScBbc1; assay: as above
Outline: as §1

Binder	SPOT peptide array binding signal intensity
B1	≤ 0
B2	5.5

target: ScBem1-D1; assay: as above
Outline: as §1

Binder	SPOT peptide array binding signal intensity
B1	≤ 0
B2	2

target: ScBzz1-D1; assay: as above
Outline: as §1

Binder	SPOT peptide array binding signal intensity
B1	2.5
B2	20

target: ScBzz1-D2; assay: as above
Outline: as §1

Binder	SPOT peptide array binding signal intensity
B1	≤ 0
B2	10

target: ScCyk3; assay: as above
Outline: as §1

Binder	SPOT peptide array binding signal intensity
B1	≤ 0
B2	≤ 0

target: ScFus1; assay: as above
Outline: as §1

Binder	SPOT peptide array binding signal intensity
B1	≤ 0
B2	≤ 0

target: ScHof1; assay: as above
Outline: as §1

Binder	SPOT peptide array binding signal intensity
B1	25.5
B2	≤ 0

target: ScHse1; assay: as above
Outline: as §1

Binder	SPOT peptide array binding signal intensity
B1	≤ 0
B2	≤ 0

target: ScLsb1; assay: as above
Outline: as §1

Binder	SPOT peptide array binding signal intensity
B1	≤ 0
B2	681

target: ScLsb2; assay: as above
Outline: as §1

Binder	SPOT peptide array binding signal intensity
B1	≤ 0
B2	2160

target: ScLsb3; assay: as above
Outline: as §1

Binder	SPOT peptide array binding signal intensity
B1	≤ 0
B2	1550

target: ScLsb4; assay: as above
Outline: as §1

Binder	SPOT peptide array binding signal intensity
B1	≤ 0
B2	293

target: ScMyo3; assay: as above
Outline: as §1

Binder	SPOT peptide array binding signal intensity
B1	2140
B2	≤ 0

target: ScMyo5; assay: as above
Outline: as §1

Binder	SPOT peptide array binding signal intensity
B1	1690
B2	≤ 0

target: ScNbp2; assay: as above
Outline: as §1

Binder	SPOT peptide array binding signal intensity
B1	≤ 0
B2	526

target: ScPex13; assay: as above
Outline: as §1

Binder	SPOT peptide array binding signal intensity
B1	140
B2	1310

target: ScRvs167; assay: as above
Outline: as §1

Binder	SPOT peptide array binding signal intensity
B1	1
B2	1530

target: ScSho1; assay: as above
Outline: as §1

Binder	SPOT peptide array binding signal intensity
B1	≤ 0
B2	≤ 0

target: ScSla1-D1-D2; assay: as above
Outline: as §1

Binder	SPOT peptide array binding signal intensity
B1	≤ 0
B2	329

target: ScSla1-D3; assay: as above
Outline: as §1

Binder	SPOT peptide array binding signal intensity
B1	≤ 0
B2	145

target: SpAbp1-D1; assay: as above
Outline: as §1

Binder	SPOT peptide array binding signal intensity
B1	≤ 0
B2	3

target: SpBbc1; assay: as above
Outline: as §1

Binder	SPOT peptide array binding signal intensity
B1	≤ 0
B2	182

target: SpBzz1-D1; assay: as above
Outline: as §1

Binder	SPOT peptide array binding signal intensity
B1	1360
B2	95

target: SpBzz1-D2; assay: as above
Outline: as §1

Binder	SPOT peptide array binding signal intensity
B2	0.5

target: SpCyk3; assay: as above
Outline: as §1

Binder	SPOT peptide array binding signal intensity
B2	≤ 0

target: SpHof1; assay: as above
Outline: as §1

Binder	SPOT peptide array binding signal intensity
B2	1

target: SpHof1-2; assay: as above
Outline: as §1

Binder	SPOT peptide array binding signal intensity
B2	2

target: SpHof1-3; assay: as above
Outline: as §1

Binder	SPOT peptide array binding signal intensity
B2	11

target: SpHse1; assay: as above
Outline: as §1

Binder	SPOT peptide array binding signal intensity
B2	≤ 0

target: SpLsb1; assay: as above
Outline: as §1

Binder	SPOT peptide array binding signal intensity
B2	756

target: SpLsb4; assay: as above
Outline: as §1

Binder	SPOT peptide array binding signal intensity
B2	3340

target: SpMyo1; assay: as above
Outline: as §1

Binder	SPOT peptide array binding signal intensity
B2	2

target: SpNbp2; assay: as above
Outline: as §1

Binder	SPOT peptide array binding signal intensity
B2	3

target: SpPex13; assay: as above
Outline: as §1

Binder	SPOT peptide array binding signal intensity
B2	≤ 0

target: SpRvs167; assay: as above
Outline: as §1

Binder	SPOT peptide array binding signal intensity
B2	802

target: SpSla1-D1-D2; assay: as above
Outline: as §1

Binder	SPOT peptide array binding signal intensity
B2	≤ 0

target: SpSla1-D3; assay: as above
Outline: as §1

Binder	SPOT peptide array binding signal intensity
B2	≤ 0
